Results on 54 molecules are retold here after PubChem BioAssay AID602229 (The Scripps Research Institute Molecular Screening Center, 2012).

Each structure is given as a SMILES string. About 1,300 (0.36%) of roughly 360,000 compounds were called active. The full list was thinned out, with actives kept by preference. Values without a mark were called inactive.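 The calls were made as follows: active = inhibition above the mean of all tested compounds plus 3 SD (cut at about 70% in these data); inactive = the rest.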

For the assay, the target named is Photoreceptor-specific nuclear receptor (Homo sapiens) (UniProt Q9Y5X4). The assay is described as follows: NR2E3 agonists in two-hybrid cells, primary screen, cell-based, luminescence, CHO-S, Gal4-NCOR/VP16-NR2E3 (AID 602229).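 Also: 0% = DMSO with NR2E3 transfected cells and 100% = cells lacking NR2E3 construct; higher means lower luciferase signal from less NR2E3 corepressor binding.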 As to conditions: luciferase, at 3.98 µM, hits give high values.
Chain of Photoreceptor-specific nuclear receptor (Homo sapiens) (Q9Y5X4 whole entry, looked up, the tested form may be a part): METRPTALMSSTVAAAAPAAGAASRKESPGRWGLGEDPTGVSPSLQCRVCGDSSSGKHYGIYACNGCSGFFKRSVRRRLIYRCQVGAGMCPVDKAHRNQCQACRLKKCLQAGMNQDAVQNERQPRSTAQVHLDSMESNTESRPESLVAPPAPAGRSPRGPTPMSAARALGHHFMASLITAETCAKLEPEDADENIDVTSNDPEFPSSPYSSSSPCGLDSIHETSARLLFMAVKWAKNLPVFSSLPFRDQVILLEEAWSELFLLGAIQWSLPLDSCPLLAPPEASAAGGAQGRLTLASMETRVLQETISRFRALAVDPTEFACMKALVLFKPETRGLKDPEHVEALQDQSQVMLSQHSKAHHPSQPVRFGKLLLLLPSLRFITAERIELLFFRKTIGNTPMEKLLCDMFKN
With `Cc1ccc(S(=O)(=O)NCc2nc3ccccc3c(=O)n2N)cc1`, the inhibition of corepressor binding is 22.2%.

Regarding `COc1ccccc1Oc1ccc(S(=O)(=O)Nc2cccnc2)cc1`, the inhibition of corepressor binding is 96.3% (active).

In the case of `Cc1ccc(C(=O)OC2=CC(=O)CC(C)(C)C2)cc1`, the inhibition of corepressor binding was -13.1%.

Regarding `CCN(CC)C(=O)CSc1nnc(CNc2ccc(F)cc2)n1Cc1ccco1`, the inhibition of corepressor binding was -4.24%.

Take `COc1cc(CC(=O)Nc2nc(-c3ccc(F)c(F)c3)cs2)cc(OC)c1OC`: the inhibition of corepressor binding was 103% (active). The figure for `Cc1ccc(S(=O)(=O)N2CCCC(C(=O)N3CCN(C)CC3)C2)cc1` (centres undefined) is -11.8%; for `CS(=O)(=O)Nc1ccccc1N=C(c1ccccc1)c1ccccc1` it is 7.7%. On to `COc1cc(NS(=O)(=O)c2ccc3ccccc3c2)c2ncccc2c1`, for which the inhibition of corepressor binding is 48%. Take `Cc1ccc(C)c(NC(=O)COC(=O)c2nn(C)c(=O)c3ccccc23)c1`: the inhibition of corepressor binding was 8.19%. The figure for `C=CCC1(CC=C)CCCN1C(=O)c1cc(COc2ccc(-n3cncn3)cc2)on1` is 106% (active). With `COC(=O)c1scc(C)c1NC(=O)CSc1ccc(Cl)cc1`, the inhibition of corepressor binding was 2.57%.

On to `CC(C)(C)c1ccc(Oc2ccc(N)cc2)cc1`, for which the inhibition of corepressor binding was 62.9%. For `COc1ccc(CCNC(=O)CC2SC(=Nc3cc(C)cc(C)c3)NC2=O)cc1OC` (centres undefined), the inhibition of corepressor binding is -33.4%. As for `COCC(=O)N1CCc2ccc(NC(=O)c3ccccc3Cl)cc2C1`, the inhibition of corepressor binding was -6.67%. Turning to `O=S(=O)(c1ccc(F)cc1)N1CCN=C1SCc1cccc(F)c1`, the inhibition of corepressor binding is 3.65%. Turning to `O=C(CN(CC1CCCO1)C(=O)CNS(=O)(=O)c1ccccc1)NCc1ccccc1` (centres undefined), the inhibition of corepressor binding was -7.79%. As to `CCC1CCCCN1C(=O)CSc1nc(C)cc(C)n1` (centres undefined), the inhibition of corepressor binding was 7.45%. For `CN(C)c1ccc(NC(=O)CSc2n[nH]c(-c3ccco3)n2)cc1`, the inhibition of corepressor binding is -21.3%. The figure for `Cc1ccc(S(=O)(=O)N2CCN(c3ncnc4ccccc34)CC2)cc1` is 89.9% (active). In the case of `Cc1sc2ncnc(SCC(=O)NC3CCS(=O)(=O)C3)c2c1C` (centres undefined), the inhibition of corepressor binding is 11.1%. For `CCCN(CC(=O)Nc1ccc(OC)c(OC)c1)CC(=O)Nc1ccc(F)c(F)c1F`, the inhibition of corepressor binding is -8.16%. For `Cc1nc2c(OCc3cccc(Cl)c3)cccn2c1N(C)CC1CC1`, the inhibition of corepressor binding was 79.4% (active). As for `COC(=O)c1ccc(C(=O)NC2CC(C)(C)Cc3c2cnn3-c2ccc(F)cc2)nc1` (centres undefined), the inhibition of corepressor binding is -87.5%. The figure for `O=C(CN1CCN(S(=O)(=O)c2ccc(Br)cc2)CC1)Nc1ccccc1C(=O)c1ccccc1` is 3.01%; for `O=C(CSc1ccccn1)N1CCN(S(=O)(=O)c2ccc(Cl)cc2)CC1` it is -21.8%; for `CCCOc1ccc(CN(CCO)CCO)cc1C(=O)OC` it is 5.92%. Regarding `Cc1nc(-c2ccc(F)cc2)c(CC(=O)N2CCN(S(=O)(=O)c3ccc(F)cc3)CC2)s1`, the inhibition of corepressor binding was -1.49%. Regarding `CCc1nc(N2CCN(C(C)=O)CC2)c2c3c(sc2n1)CCCC3`, the inhibition of corepressor binding is -27.3%. For the molecule `O=C(C1CCCO1)N(Cc1ccccc1)c1ccccc1` (centres undefined), the inhibition of corepressor binding is -3.43%. With `O=C1C=C(c2ccnc3cc(Cl)ccc23)C[C@@H](c2ccc3c(c2)OCO3)C1`, the inhibition of corepressor binding is 85.8% (active). For the molecule `O=S(=O)(Nc1ccc(-c2ccc(N3CCOCC3)nn2)cc1)c1cc(Cl)ccc1Cl`, the inhibition of corepressor binding was -41.5%.

In the case of `C/C(=C/C(=O)N1CCN(C)CC1)C(=O)O`, the inhibition of corepressor binding is -1.95%. Consider `O=C(Nc1cccc(Cl)c1)Nc1ccccc1NS(=O)(=O)c1cccs1`, for which the inhibition of corepressor binding was -13.8%. As to `C=CCn1c(SCC(=O)c2ccc(Br)cc2)nnc1C(C)NC(=O)Cc1ccc(OC)cc1` (centres undefined), the inhibition of corepressor binding is 22.7%. Next, `COc1ccc(S(=O)(=O)NCCCCOc2ccc(Cl)cc2)cc1`: 96.7% (active); `CC(C)c1ccc(S(=O)(=O)N2CCN(C(C)C(=O)NC3CCCC3)CC2)cc1` (centres undefined): -5.61%; `NC(=S)c1ccc(C(N)=S)o1`: -5.1%.

Turning to `OC(c1ccc(Cl)cc1)c1ncc(-c2ccc(Cl)cc2)[nH]1` (centres undefined), the inhibition of corepressor binding was 71.4% (active). As for `Cc1ccc(NS(=O)(=O)c2ccc3c(c2)n(C)c(=O)c(=O)n3C)c(C)c1`, the inhibition of corepressor binding was 10.7%.

In the case of `CN(C)c1ccc(NC(=S)N(CCc2ccccc2)C2CC(=O)N(c3c(Cl)cccc3Cl)C2=O)cc1` (centres undefined), the inhibition of corepressor binding was 0.55%. As to `CC(C)OC(=O)c1ccc(NCc2cc(O)ccc2O)cc1Cl`, the inhibition of corepressor binding was -8.58%.

Take `CCCc1cc(=O)n2[nH]c(C)c(-c3ccc(Cl)cc3)c2n1`: the inhibition of corepressor binding is 43.4%. Consider `C=CCn1c(C23CC4CC(CC(C4)C2)C3)n[nH]c1=S`, for which the inhibition of corepressor binding is -1.8%.

With `Cc1cc(C(=O)NC2CC(C)(C)Cc3c2cnn3-c2ccccc2)n[nH]1` (centres undefined), the inhibition of corepressor binding was -26.5%. Next, `COC(=O)C1C(=O)c2c([nH]c(C(=O)OCCSC)c2C)CC1C` (centres undefined): -86.8%; `COc1ccc(CNC(=O)COC(=O)c2sccc2C)cc1OC`: -4.67%.

As for `COc1cc(NC(=O)c2ccccc2NS(=O)(=O)c2ccc(Cl)s2)cc(OC)c1`, the inhibition of corepressor binding was 97.8% (active). On to `C/C(=N/NC(=S)Nc1ccccc1)c1ccc2c(c1)OCO2`, for which the inhibition of corepressor binding is -32%. Next, `COc1cc(C(=O)NCc2nnc(SCC(=O)Nc3nc4ccc(C)cc4s3)o2)cc(OC)c1OC`: -10.1%; `O=C(CC(NCCN1CCOCC1)C(=O)O)Nc1cccc(Cl)c1` (centres undefined): 5.57%; `COC(=O)c1sccc1NC(=O)CSc1ccccc1NS(=O)(=O)c1cc(Cl)ccc1Cl`: 89.8% (active). The figure for `O=C(NCc1ccc(F)cc1F)[C@@H]1CCCN1C(=O)[C@@H]1CCCN1C(=O)c1cccc(Cl)c1` is 4.78%. On to `OC[C@@H]1CN(Cc2cccs2)C[C@H](n2cnc3c(NC4CCCC4)ncnc32)O1`, for which the inhibition of corepressor binding is -11.2%. Next, `CCCC(=O)N1CCC1(C)C(=O)Nc1ccc(-n2cncn2)cc1` (centres undefined): 1.35%.
